# Rows were chosen to be rich in hits. Some 3.5% of all compounds tested hit in one or more screens of this group.
# Vc quorum ag: quorum light induction in luxS cqsA deficient V. cholerae; V. cholerae BH1578 lux reporter, luminescence, 6 h; activation, % at 18.7 µM; hit rate 0.16% among 350,000; AID 588436; in the data active = activation mostly above about 9.7%, no sharp cut-off; inconclusive = no clear call, values can overlap the other calls; inactive = mostly below about 3.7%
# BoNT-A LC inh2: inhibitors of Botulinum neurotoxin A light chain protease. multiplex microsphere protease substrate cleavage, flow cytometry. inhibition, % at 10 µM. hit rate 0.17% among 360,000; note: plate controls were buffer without enzyme for full effect and enzyme alone for no effect
# Bead autofluor: compound fluorescence in toxin protease inhibitor counterscreen; hit rate 3.1% among 360,000; compound autofluorescence counterscreen, microsphere flow cytometry; active compounds read high; fluorescence intensity (concentration not given with the values); AID 624483; in the data active = fluorescence intensity above about 16000; inconclusive = no clear call, values can overlap the other calls
# BoNT-F LC inh: inhibitors of Botulinum neurotoxin F light chain protease; Multiplex microsphere protease cleavage assay, flow cytometry; inhibition, % at 10 µM; hit rate 0.22% among 360,000; AID 588497; in the data active = inhibition above about 35%, passing the limit was not always enough; inconclusive = no clear call, values can overlap the other calls; note: plate controls were buffer without enzyme for full effect and enzyme alone for no effect
# Anthrax LF inh2: inhibitors of Bacillus anthracis lethal factor protease. P15917. multiplex microsphere protease cleavage assay, LF. inhibition, % at 10 µM. hit rate 0.12% among 360,000. AID 588501; note: plate controls were buffer without enzyme for full effect and enzyme alone for no effect
# Target sequence (P15917 whole entry, looked up): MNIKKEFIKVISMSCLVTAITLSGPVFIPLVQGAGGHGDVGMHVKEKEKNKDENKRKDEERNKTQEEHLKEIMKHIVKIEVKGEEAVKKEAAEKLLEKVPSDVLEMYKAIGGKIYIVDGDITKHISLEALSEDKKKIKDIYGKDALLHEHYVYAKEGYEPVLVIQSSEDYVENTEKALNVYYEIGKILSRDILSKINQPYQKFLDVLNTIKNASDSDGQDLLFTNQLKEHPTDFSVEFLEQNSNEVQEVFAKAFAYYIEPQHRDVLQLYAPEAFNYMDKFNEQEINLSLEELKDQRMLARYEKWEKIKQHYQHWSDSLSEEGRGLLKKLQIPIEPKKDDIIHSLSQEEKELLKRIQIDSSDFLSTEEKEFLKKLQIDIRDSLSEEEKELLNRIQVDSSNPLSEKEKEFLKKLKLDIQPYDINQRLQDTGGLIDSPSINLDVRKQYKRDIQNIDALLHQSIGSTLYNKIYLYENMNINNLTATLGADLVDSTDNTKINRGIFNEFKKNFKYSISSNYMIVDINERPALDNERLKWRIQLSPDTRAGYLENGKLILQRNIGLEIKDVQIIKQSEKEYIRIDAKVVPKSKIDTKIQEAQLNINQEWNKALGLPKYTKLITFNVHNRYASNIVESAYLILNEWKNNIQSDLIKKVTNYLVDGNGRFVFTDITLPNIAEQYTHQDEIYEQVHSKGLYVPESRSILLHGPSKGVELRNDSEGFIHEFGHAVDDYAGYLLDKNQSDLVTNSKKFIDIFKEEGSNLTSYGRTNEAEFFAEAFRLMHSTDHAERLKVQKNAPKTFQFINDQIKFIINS
# The depositor's hits bear a star; i = inactive; ? = inconclusive; . = not tested or not shown; + = active, no number. Cut-off read from the data, not from the text of the source, unless noted: active = inhibition above about 30%; inconclusive = no clear call, values can overlap the other calls; inactive = below that.
SMILES,Vc quorum ag,BoNT-A LC inh2,Bead autofluor,BoNT-F LC inh,Anthrax LF inh2
CC(C)(C)c1ccc(C(=O)N2CCC2(C)C(=O)Nc2cccc(C#N)c2)cc1 (configuration not stated),0.3,-0.4,4027,0.5,4.3
O=C1CCCN1c1ccc(S(=O)(=O)NCc2ccc(F)cc2)cc1,0.7,-1.3,6113,-0.8,-1.9
O=C(Nc1ccccc1N1CCCCC1)c1ccc(-c2cccc(Cl)c2)o1,i,-0.7,9634,1.1,-4.8
Cc1ccc(-c2noc(CCCC(=O)N3CCOCC3)n2)cc1,6.7,4.1,20543*,5.1,-1.3
O=C(NCCc1ccccc1)c1ncn[nH]1,i,?,20498*,-0.3,1.5
Cc1cc(C)cc(C(=O)N2CCCCCC2)c1,-6.0,-0.7,23038*,2.0,-0.9
Cc1ccc2c(c1)C1CN(C)CCC1N2C(=O)Nc1cccc(C(F)(F)F)c1 (configuration not stated),-0.7,-0.2,3147,6.8,0.3
COc1ccccc1-c1cc(C(=O)Nc2c(C)n(C)n(-c3ccccc3)c2=O)no1,-0.5,?,16484*,-0.4,-3.4
O=C1CC(SCc2nc3ccccc3[nH]2)C(=O)N1c1ccc(F)c(Cl)c1 (configuration not stated),i,-0.1,22834*,-2.6,-4.0
N#CC1(NC(=O)CN2C(=O)NC(c3ccccc3)(c3ccccc3)C2=O)CCCC1,i,-0.4,3720,-5.7,-1.5
O=C(CN1C(=O)COc2ccccc21)N(Cc1cccnc1)Cc1cccc(F)c1,-0.2,?,16903*,-3.7,-0.3
CCC1CCc2[nH]nc(C(=O)O)c2C1 (configuration not stated),-1.7,1.2,8617,6.2,-0.7
CCNC(=S)NNC(=O)c1cc(-c2ccccc2C)nc2ccccc12,i,-0.5,10802,-9.1,-5.4
Cc1ccccc1CSCCNS(C)(=O)=O,-0.2,-1.6,17003*,-1.5,-4.4
CCn1[nH]c(=O)c(=Nc2c(C)n(C)n(-c3ccccc3)c2=O)cc1-c1ccc(Cl)cc1,i,2.5,22167*,2.3,-0.5
COc1ccc(CC(=O)NCc2ccc(F)cc2)cc1S(=O)(=O)N1CCOCC1,i,-0.3,3940,1.0,4.7
O=C(CSc1ncccn1)NCc1ccccc1Cl,-0.5,?,21734*,-3.6,-1.6
CCOc1cccc2cc(C(=O)NCc3cccnc3)c(=O)oc12,0.0,?,22159*,3.0,-13.5
CCc1ccc2nc(N(CCN(C)C)C(=O)c3ccc4ncsc4c3)sc2c1,-0.5,0.7,5598,-0.3,-4.3
CCOc1ccccc1N(C)S(=O)(=O)c1ccc2[nH]cc(C(=O)N(CCOC)CCOC)c(=O)c2c1,-0.5,-1.7,3666,-2.2,-0.2
CCOC(=O)C1CCN(C(=O)CCNC(=O)c2cc(OC)c(OC)c(OC)c2)CC1,-0.2,-0.7,16426*,-0.6,-4.1
COc1ccc(S(=O)(=O)NCc2ccco2)cc1-c1nnc2c3ccccc3c(C)nn12,i,7.4,20211*,6.5,-4.9
FC(F)(F)c1nnc2sc(-c3ccccn3)nn12,i,0.3,4464,25.3,-4.7
COCCNC(=O)C1(C)CCCN(C(=O)c2cccnc2SC)C1 (configuration not stated),-4.5,-0.2,2797,0.8,-1.9
COc1ccc(C2c3c4c(n(C)c3CCN2C)CCN(C)C4c2ccc(OC)cc2)cc1 (configuration not stated),-0.2,-0.6,16735*,-0.6,-2.4
SMILES,Vc quorum ag,BoNT-A LC inh2,Bead autofluor,BoNT-F LC inh,Anthrax LF inh2
CSCCC(N=C(NS(=O)(=O)c1ccc(C)cc1)c1ccccc1)C(=O)O (configuration not stated),i,-0.9,4588,3.0,0.5
Cc1ccc(-c2[nH]ncc2C(=O)c2ccccc2C)c(O)c1,i,-1.3,3804,35.7*,11.0
CCC1Oc2ccc(C)cc2N(CC(=O)N(Cc2cccnc2)Cc2cccc(F)c2)C1=O (configuration not stated),7.1,-2.2,10641,-18.9,-5.4
Cc1cccc(N2CCN(Cc3ccc4c(c3)OCO4)CC2)c1C,i,-2.4,3995,-20.8,1.1
COc1ccc(NC(=O)CN(C)C(=O)C(C)N2C(=O)c3ccccc3C2=O)cc1 (configuration not stated),i,-0.3,?,-3.2,0.3
CCOc1ccc(C(=O)N/N=C/c2ccccc2[N+](=O)[O-])cc1,-0.3,-0.1,2109,2.4,0.0
O=c1c2ccccc2sn1-c1cc(S(=O)(=O)N2CCOCC2)ccc1N1CCOCC1,-0.4,82.9*,9835,23.4,1.4
CN(C)CCNC(=O)Cn1ccc2cc(S(=O)(=O)N3CCCCCC3)ccc21,i,0.1,5590,-4.7,-4.5
Cc1ccc(NC(=O)CSc2nnc(-c3ccncc3)o2)cc1,4.2,6.2,13604,8.3,-18.1
COc1ccc(-n2nc(C(=O)NCC(=O)Nc3cc(OC)c(OC)c(OC)c3)c3ccccc3c2=O)cc1OC,-0.3,-3.8,3648,-22.0,-12.8
OCCSc1c(F)c(SCCO)c(SCCO)c(F)c1SCCO,i,-0.1,23508*,1.8,0.5
COc1ccccc1N1CCN(C(=O)CSc2nc3ncnc(N)c3[nH]2)CC1,i,0.4,5596,0.2,4.4
CCN(CC)S(=O)(=O)c1ccc(NC2=NS(=O)(=O)c3ccccc32)cc1,-4.0,0.2,5740,-1.6,-8.9
CC(C)CCC(C)N=Cc1c(O)n(Cc2ccccc2)c(=O)c2ccccc12 (configuration not stated),i,-0.8,2898,-6.1,-6.4
CCOC(=O)C1=C(c2ccccc2)NC(SCC(=O)Nc2cccc(C)c2)=C(C#N)C1c1ccco1 (configuration not stated),-0.5,?,15951,-1.4,-5.9
Cn1cnnc1SC1CCCCC1NS(=O)(=O)c1ccccc1 (configuration not stated),-0.2,-3.2,23278*,-6.4,-2.7
Cc1ccc2nc(NC(=O)CNS(=O)(=O)c3ccc(Br)s3)sc2c1,0.8,5.8,21835*,5.1,-0.1
CCOC(=O)CSc1nnc(-c2ccc(NS(=O)(=O)c3ccc(C)cc3)cc2)o1,-0.1,0.0,20276*,-1.2,-1.8
COc1ccc(NC(=O)Cn2nc(C(F)(F)F)c3c2CCCC3)cc1OC,-2.7,?,22117*,-7.1,-1.6
Cc1ccc(N2C3=C(C(=O)CC(C)(C)C3)C(c3cn(C)nc3C)C3=C2CC(C)(C)CC3=O)cc1,-0.4,29.1,20845*,-14.5,12.4
CN(C)c1ccc(/C=C/c2ccc3c4ccccc4ccc3[n+]2-c2ccccc2)cc1,-0.5,62.4*,1663,+,-62.2
CC(NC(=O)c1ccco1)C(=O)Nc1nccs1 (configuration not stated),-2.7,-0.3,3649,0.7,0.5
CCOC(=O)C1CCCN(c2c(NCCCN(CC)c3cccc(C)c3)c(=O)c2=O)C1 (configuration not stated),-0.4,0.2,2791,-0.9,-2.1
Cc1cc(C(=O)NNc2ccc(F)cc2)no1,0.8,.,.,.,.
COc1ccc(-c2csc(C(C#N)=C(O)CSc3nccn3C)n2)cc1OC,i,0.7,3037,-1.4,-2.8
COc1cc2cc(CCCOC(=O)CCCC(=O)O)oc(=O)c2cc1OC,0.6,-0.4,3899,-0.9,1.0
Nc1nc(-c2cccnc2)nn1C(=O)Cc1ccccc1,-2.7,0.5,22678*,-2.0,-2.0
CCCCC(=O)Nc1nn(CC(C)C)c2nc3ccccc3cc12,-3.1,?,21680*,-1.9,-6.3
CCN1C(=O)[C@H]2[C@@H](c3ccc(-c4ccc(C(C)=O)cc4)cc3)N3CCC[C@@]3(C(=O)OC)[C@H]2C1=O,-2.1,-0.5,3933,1.5,-5.2
